Records with an inconclusive call do not appear. Entries that show only a call come without a potency. Activity calls are given as the source filed them. Calls come from the whole dose curve; as a rule, active = well fitted activation curve with a large enough effect in the signal ratio; inconclusive = small, poorly fitted or top-dose-only effect, or effect the other way, or a change in a side signal; inactive = flat fitted curve, though single readings scatter; the % refers to the signal ratio.
Experiment: qHTS assay to identify small molecules that stimulate interleukin-8 (IL-8) secretion (AID 651758)
Conditions: HTRF ratio (665/615); series mostly up to 92.2 µM
From the text: National Center for Advancing Translational Sciences [NCATS]
NIH Chemical Genomics Center [NCGC]
National Institutes of Environmental Health Sciences [NIEHS]
National Toxicology Program [NTP]
Interleukin-8 is a 8 kDa chemokine produced by macrophages and other cells like epithelial cells that is often associated with inflammation. Interleukin-8 secretion is a key parameter in localized inflammation. There is a growing concern for some of environmental chemicals which may contribute the increasing the incidence of inflammation. A homogeneous IL-8 assay using Time Resolved fluorescence (HTRF) technology based on Time Resolved Fluorescent Resonance Energy Transfer (TR-FRET) allows to measure IL-8 secreted from the cells in a 1536-well plate format.
THP-1 cells were dispensed at 2000 cells/5ul/well in 1536-well white solid plates. After addition of 23 nl of compound, positive controls and DMSO only, the assay plates were incubated at 37 C for 16 hrs, followed by addition of 5 uL of mixture of cryptate labeled and XL665 labeled anti-IL-8 antibodies. After the assay plates were incubated at room temperature for 1-3 hrs, the plates were measured by an EnVision plate reader.
Potency is the fitted concentration of half-maximal effect.

| Structure (SMILES) | Potency |
| --- | --- |
| O=Cc1ccc2c(c1)OCO2 | inactive |
| C=CC(=O)OCC(C)C | inactive |
| CCCCCc1cc(O)cc(O)c1 | inactive |
| O=NN1CCCCC1 | inactive |
| Clc1cccc(Cl)c1Cl | inactive |
| CCOC(=O)C1OC1(C)c1ccccc1 (stereo not given) | inactive |
| Cl/C=C/CCl | inactive |
| c1ccc(NNc2ccccc2)cc1 | inactive |
| C=COC(C)=O | inactive |
| CC(C)Br | inactive |
| N#CCCCCC#N | inactive |
| O=C(Cl)OCc1ccccc1 | inactive |
| O=[N+]([O-])c1ccccc1O | inactive |
| O=C(O)CBr | inactive |
| Cc1ccc(N)cc1Cl | inactive |
| Clc1cccc2ccccc12 | inactive |
| O=[N+]([O-])c1ccc2c3c(cccc13)CC2 | inactive |
| CCOC(=O)CBr | inactive |
| O=[N+]([O-])c1ccc(O)c([N+](=O)[O-])c1 | inactive |
| O=[N+]([O-])c1cccc(O)c1 | inactive |

| Structure (SMILES) | Potency |
| --- | --- |
| CCC(Cl)[N+](=O)[O-] (stereo not given) | inactive |
| Oc1ccc(Cl)c(Cl)c1Cl | inactive |
| Nc1ccc(Oc2ccc(N)cc2)cc1 | inactive |
| BrCC(Br)(Br)Br | 42.2 µM (active) |
| COc1c(C(C)(C)C)cc([N+](=O)[O-])c(C)c1[N+](=O)[O-] | inactive |
| NNC(N)=S | inactive |
| Nc1ccc(Cl)c(Cl)c1 | inactive |
| O=C(Cc1ccccc1)OCc1ccccc1 | inactive |
| CCCCCOC(=O)c1ccccc1C(=O)OCCCCC | inactive |
| CC(C)CC(C)N (stereo not given) | inactive |
| CC(C)[N+](=O)[O-] | inactive |
| CSSC | inactive |
| CCC/C=N/O | inactive |
| CC(Cl)(Cl)Cl | inactive |
| Nc1ccc2ccccc2c1 | inactive |
| CNC(=O)O/N=C/C(C)(C)S(C)=O (stereo not given) | inactive |
| CCCBr | inactive |
| CN(C)C(=O)Nc1cccc(C(F)(F)F)c1 | inactive |
| OCC(Cl)CCl (stereo not given) | inactive |
| COc1ccc(C=O)cc1 | inactive |

— PubChem BioAssay (NCATS)
